Experimental data as given in the supplement of paper PMC4466140.

B1: unnamed (peptide)
chain: KNRKNLPTIPIRLSG
B2: unnamed (peptide)
chain: NMLSRPRLAKLPSIR

Molecular target: SpBzz1-D2
Experiment: SPOT peptide array binding signal intensity (averaged, normalized) (arbitrary units (background-subtracted, floor 0; scale differs between SH3 domains)); higher = stronger binding of the SH3 domain to the peptide
How it was run: (§1)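 E. coli BL21(DE3) was used to express GST-fused SH3 domains from four yeast species, which were then purified on glutathione Sepharose. These were incubated at 10 μg/ml in TBS-based blocking buffer overnight at 4°C on cellulose membranes carrying synthetic 15-mer peptides, in which cysteines were replaced by serines. Binding signal is the replicate average of normalized, background-subtracted spot intensity, in arbitrary units that differ between domains.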

Row | Binder | SPOT peptide array binding signal intensity
1 | B1 | 1.5
2 | B2 | 13

Molecular target: SpCyk3
Experiment: as above
How it was run: as §1

Row | Binder | SPOT peptide array binding signal intensity
3 | B1 | 23.5
4 | B2 | 3

Molecular target: SpHof1
Experiment: as above
How it was run: as §1

Row | Binder | SPOT peptide array binding signal intensity
5 | B1 | 1400
6 | B2 | 100

Molecular target: SpHof1-2
Experiment: as above
How it was run: as §1

Row | Binder | SPOT peptide array binding signal intensity
7 | B1 | 2230
8 | B2 | 59.2

Molecular target: SpHof1-3
Experiment: as above
How it was run: as §1

Row | Binder | SPOT peptide array binding signal intensity
9 | B1 | 1490
10 | B2 | 1590

Molecular target: SpHse1
Experiment: as above
How it was run: as §1

Row | Binder | SPOT peptide array binding signal intensity
11 | B1 | 166
12 | B2 | 2030

Molecular target: SpLsb1
Experiment: as above
How it was run: as §1

Row | Binder | SPOT peptide array binding signal intensity
13 | B1 | 510
14 | B2 | 10.5

Molecular target: SpLsb4
Experiment: as above
How it was run: as §1

Row | Binder | SPOT peptide array binding signal intensity
15 | B1 | 2330
16 | B2 | 859

Molecular target: SpMyo1
Experiment: as above
How it was run: as §1

Row | Binder | SPOT peptide array binding signal intensity
17 | B1 | 25
18 | B2 | 24.8

Molecular target: SpNbp2
Experiment: as above
How it was run: as §1

Row | Binder | SPOT peptide array binding signal intensity
19 | B1 | 336
20 | B2 | 577

Molecular target: SpPex13
Experiment: as above
How it was run: as §1

Row | Binder | SPOT peptide array binding signal intensity
21 | B1 | 9.5
22 | B2 | 74

Molecular target: SpRvs167
Experiment: as above
How it was run: as §1

Row | Binder | SPOT peptide array binding signal intensity
23 | B1 | 1010
24 | B2 | 32.2

Molecular target: SpSla1-D1-D2
Experiment: as above
How it was run: as §1

Row | Binder | SPOT peptide array binding signal intensity
25 | B1 | 1490
26 | B2 | 8

Molecular target: SpSla1-D3
Experiment: as above
How it was run: as §1

Row | Binder | SPOT peptide array binding signal intensity
27 | B1 | 6
28 | B2 | 194

Molecular target: AgAbp1
Experiment: as above
How it was run: as §1

Row | Binder | SPOT peptide array binding signal intensity
29 | B2 | 124

Molecular target: AgBbc1
Experiment: as above
How it was run: as §1

Row | Binder | SPOT peptide array binding signal intensity
30 | B2 | 16.5

Molecular target: AgBem1-D1
Experiment: as above
How it was run: as §1

Row | Binder | SPOT peptide array binding signal intensity
31 | B2 | 394

Molecular target: AgBzz1-D1
Experiment: as above
How it was run: as §1

Row | Binder | SPOT peptide array binding signal intensity
32 | B2 | 23

Molecular target: AgBzz1-D2
Experiment: as above
How it was run: as §1

Row | Binder | SPOT peptide array binding signal intensity
33 | B2 | 3

Molecular target: AgCyk3
Experiment: as above
How it was run: as §1

Row | Binder | SPOT peptide array binding signal intensity
34 | B2 | ≤ 0

Molecular target: AgFus1
Experiment: as above
How it was run: as §1

Row | Binder | SPOT peptide array binding signal intensity
35 | B2 | 458

Molecular target: AgHof1
Experiment: as above
How it was run: as §1

Row | Binder | SPOT peptide array binding signal intensity
36 | B2 | 331

Molecular target: AgHse1
Experiment: as above
How it was run: as §1

Row | Binder | SPOT peptide array binding signal intensity
37 | B2 | 2140

Molecular target: AgLsb1
Experiment: as above
How it was run: as §1

Row | Binder | SPOT peptide array binding signal intensity
38 | B2 | 3.25

Molecular target: AgLsb4
Experiment: as above
How it was run: as §1

Row | Binder | SPOT peptide array binding signal intensity
39 | B2 | 59

Molecular target: AgMyo5
Experiment: as above
How it was run: as §1

Row | Binder | SPOT peptide array binding signal intensity
40 | B2 | ≤ 0

Molecular target: AgNbp2
Experiment: as above
How it was run: as §1

Row | Binder | SPOT peptide array binding signal intensity
41 | B2 | 362

Molecular target: AgRvs167
Experiment: as above
How it was run: as §1

Row | Binder | SPOT peptide array binding signal intensity
42 | B2 | 4.33

Molecular target: AgSho1
Experiment: as above
How it was run: as §1

Row | Binder | SPOT peptide array binding signal intensity
43 | B2 | 388

Molecular target: AgSla1-D1-D2
Experiment: as above
How it was run: as §1

Row | Binder | SPOT peptide array binding signal intensity
44 | B2 | 27

Molecular target: AgSla1-D3
Experiment: as above
How it was run: as §1

Row | Binder | SPOT peptide array binding signal intensity
45 | B2 | 4.5

Molecular target: CaAbp1-D1
Experiment: as above
How it was run: as §1

Row | Binder | SPOT peptide array binding signal intensity
46 | B2 | 822

Molecular target: CaAbp1-D2
Experiment: as above
How it was run: as §1

Row | Binder | SPOT peptide array binding signal intensity
47 | B2 | 754

Molecular target: CaBbc1
Experiment: as above
How it was run: as §1

Row | Binder | SPOT peptide array binding signal intensity
48 | B2 | 165

Molecular target: CaBem1-D1
Experiment: as above
How it was run: as §1

Row | Binder | SPOT peptide array binding signal intensity
49 | B2 | 526

Molecular target: CaBzz1-D1
Experiment: as above
How it was run: as §1

Row | Binder | SPOT peptide array binding signal intensity
50 | B2 | 184

Molecular target: CaBzz1-D2
Experiment: as above
How it was run: as §1

Row | Binder | SPOT peptide array binding signal intensity
51 | B2 | 69.8

Molecular target: CaCyk3
Experiment: as above
How it was run: as §1

Row | Binder | SPOT peptide array binding signal intensity
52 | B2 | 46

Molecular target: CaFus1
Experiment: as above
How it was run: as §1

Row | Binder | SPOT peptide array binding signal intensity
53 | B2 | 1210

Molecular target: CaHof1
Experiment: as above
How it was run: as §1

Row | Binder | SPOT peptide array binding signal intensity
54 | B2 | 0.25

Molecular target: CaHse1
Experiment: as above
How it was run: as §1

Row | Binder | SPOT peptide array binding signal intensity
55 | B2 | 183

Molecular target: CaLsb1
Experiment: as above
How it was run: as §1

Row | Binder | SPOT peptide array binding signal intensity
56 | B2 | 2

Molecular target: CaLsb4
Experiment: as above
How it was run: as §1

Row | Binder | SPOT peptide array binding signal intensity
57 | B2 | 290

Molecular target: CaMyo5
Experiment: as above
How it was run: as §1

Row | Binder | SPOT peptide array binding signal intensity
58 | B2 | 46.5

Molecular target: CaNbp2
Experiment: as above
How it was run: as §1

Row | Binder | SPOT peptide array binding signal intensity
59 | B2 | 1250

Molecular target: CaRvs167
Experiment: as above
How it was run: as §1

Row | Binder | SPOT peptide array binding signal intensity
60 | B2 | 97.2

Molecular target: CaRvs167-3
Experiment: as above
How it was run: as §1

Row | Binder | SPOT peptide array binding signal intensity
61 | B2 | 60.5

Molecular target: CaSho1
Experiment: as above
How it was run: as §1

Row | Binder | SPOT peptide array binding signal intensity
62 | B2 | 1490

Molecular target: CaSla1-D1-D2
Experiment: as above
How it was run: as §1

Row | Binder | SPOT peptide array binding signal intensity
63 | B2 | 663

Molecular target: CaSla1-D3
Experiment: as above
How it was run: as §1

Row | Binder | SPOT peptide array binding signal intensity
64 | B2 | 254

Molecular target: ScAbp1
Experiment: as above
How it was run: as §1

Row | Binder | SPOT peptide array binding signal intensity
65 | B2 | 424

Molecular target: ScBbc1
Experiment: as above
How it was run: as §1

Row | Binder | SPOT peptide array binding signal intensity
66 | B2 | 3.5

Molecular target: ScBem1-D1
Experiment: as above
How it was run: as §1

Row | Binder | SPOT peptide array binding signal intensity
67 | B2 | 21

Molecular target: ScBzz1-D1
Experiment: as above
How it was run: as §1

Row | Binder | SPOT peptide array binding signal intensity
68 | B2 | 22

Molecular target: ScBzz1-D2
Experiment: as above
How it was run: as §1

Row | Binder | SPOT peptide array binding signal intensity
69 | B2 | 29.5

Molecular target: ScCyk3
Experiment: as above
How it was run: as §1

Row | Binder | SPOT peptide array binding signal intensity
70 | B2 | 35

Molecular target: ScFus1
Experiment: as above
How it was run: as §1

Row | Binder | SPOT peptide array binding signal intensity
71 | B2 | 826

Molecular target: ScHof1
Experiment: as above
How it was run: as §1

Row | Binder | SPOT peptide array binding signal intensity
72 | B2 | 28

Molecular target: ScHse1
Experiment: as above
How it was run: as §1

Row | Binder | SPOT peptide array binding signal intensity
73 | B2 | 2110

Molecular target: ScLsb1
Experiment: as above
How it was run: as §1

Row | Binder | SPOT peptide array binding signal intensity
74 | B2 | 71.5

Molecular target: ScLsb2
Experiment: as above
How it was run: as §1

Row | Binder | SPOT peptide array binding signal intensity
75 | B2 | ≤ 0

Molecular target: ScLsb3
Experiment: as above
How it was run: as §1

Row | Binder | SPOT peptide array binding signal intensity
76 | B2 | 570

Molecular target: ScLsb4
Experiment: as above
How it was run: as §1

Row | Binder | SPOT peptide array binding signal intensity
77 | B2 | 112

Molecular target: ScMyo3
Experiment: as above
How it was run: as §1

Row | Binder | SPOT peptide array binding signal intensity
78 | B2 | 13.5

Molecular target: ScMyo5
Experiment: as above
How it was run: as §1

Row | Binder | SPOT peptide array binding signal intensity
79 | B2 | ≤ 0

Molecular target: ScNbp2
Experiment: as above
How it was run: as §1

Row | Binder | SPOT peptide array binding signal intensity
80 | B2 | 370

Molecular target: ScPex13
Experiment: as above
How it was run: as §1

Row | Binder | SPOT peptide array binding signal intensity
81 | B2 | 142

Molecular target: ScRvs167
Experiment: as above
How it was run: as §1

Row | Binder | SPOT peptide array binding signal intensity
82 | B2 | 43

Molecular target: ScSho1
Experiment: as above
How it was run: as §1

Row | Binder | SPOT peptide array binding signal intensity
83 | B2 | 962

Molecular target: ScSla1-D1-D2
Experiment: as above
How it was run: as §1

Row | Binder | SPOT peptide array binding signal intensity
84 | B2 | 389

Molecular target: ScSla1-D3
Experiment: as above
How it was run: as §1

Row | Binder | SPOT peptide array binding signal intensity
85 | B2 | 418

Molecular target: SpAbp1-D1
Experiment: as above
How it was run: as §1

Row | Binder | SPOT peptide array binding signal intensity
86 | B2 | 610

Molecular target: SpBbc1
Experiment: as above
How it was run: as §1

Row | Binder | SPOT peptide array binding signal intensity
87 | B2 | 1

Molecular target: SpBzz1-D1
Experiment: as above
How it was run: as §1

Row | Binder | SPOT peptide array binding signal intensity
88 | B2 | 333
